The values that follow come from PubChem BioAssay AID651995 (Sanford-Burnham Center for Chemical Genomics, 2013).

Screen size: about 2,500 compounds; about 480 (19%) were called active. These entries were drawn from the full list. A number with no mark means an inactive call.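 How the source made its calls: active means mean inhibition above about 25% (limit read from the data); inactive means the rest.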

This experiment can be described thus: Wnt3a reporter signal inhibition, confirmation, counter-screen for Gli-SUFU antagonist project, Wnt-LIGHT cells, luminescence, single concentration (AID 651995). Particulars: Wnt3a-driven luciferase reporter, at 6.25 µM, stronger effect = higher value. Background: A counterscreen serves to expose hits that act by an unwanted route or on another target.
One may read the inhibition as the relative decrease from the control value, in per cent. Turning to `O=C(O)c1ccc(N/N=C/c2ccc3ncccc3c2)cc1`, the inhibition was 95% (active).

For the compound `Cc1ccsc1C(=O)OCC(=O)c1cc(C)n(CC2CCCO2)c1C` (stereo not given), the inhibition is 104% (active). Turning to `Cc1ccccc1C(=O)NC(=S)Nc1ccc(N2CCN(C(=O)c3ccccc3)CC2)cc1`, the inhibition was 41.2% (active). For `CNc1nnc(-c2ccco2)s1` the value was -3.08%; for `O=C(NC1CCN(C(=S)Nc2ccc(Cl)cc2)CC1)C1CCCCC1`, -1.08%; for `COc1cccc2cc(C(N)=O)/c(=N\NC(=O)c3ccccc3)oc12`, -3.11%. Then `NC(N)=Nc1nc(-c2ccccc2)c2cc(Cl)ccc2n1`, with -5.22%. Consider `COc1ccc(NS(=O)(=O)c2ccc(NC(C)=O)cc2)cc1OC`, for which the inhibition is 13.2%. As for `CC(C)OCC(O)CN1CCN(C(c2ccccc2)c2ccccc2)CC1` (stereo not given), the inhibition was -21.2%. On to `N#Cc1ccc(C(=O)Nc2nc(-c3cccs3)c(C(=O)C(F)(F)F)s2)cc1`, for which the inhibition is 65.1% (active).

Consider `Cc1ccc(NC(=O)CN(C)CC(=O)Nc2cccc(F)c2)cc1[N+](=O)[O-]`, for which the inhibition is 36.3% (active). For `COC(=O)c1ccccc1NC(=O)C1(S(=O)(=O)c2ccc(Cl)cc2)CC1`, the inhibition was -1.78%. In the case of `O=[N+]([O-])c1ccc(N2CCN(CC(O)COc3ccccc3)CC2)cc1` (stereo not given), the inhibition is -30.2%. Take `CCn1c(SCc2ccccc2)nc2cc(OC)c(OC)cc2c1=O`: the inhibition was -22.5%. On to `Cc1ccc(C(=O)C[n+]2cc(-c3ccccc3)n3c2CCCCC3)cc1`, for which the inhibition is -0.91%.

`CC(C)(C)c1ccc(Oc2ccc(N)cc2)cc1`: the inhibition is 106% (active). Then `NS(=O)(=O)c1ccc(CCNC(=O)CCCn2c(SCC(=O)N3CCCC3)nc3ccsc3c2=O)cc1`, with -9.95%. Take `CCOC(=O)c1cnc(Nc2nc3ccccc3o2)nc1CSC(=S)N1CCCCC1`: the inhibition is -97.9%. With `CN(C)CCSc1nc(N)c2c3c(sc2n1)COC(C)(C)C3`, the inhibition was -37.2%.

Regarding `O=C(Nc1cccc(S(=O)(=O)Nc2ccc(Cl)cc2)c1)c1ccc2c(c1)OCCO2`, the inhibition was -22.2%. As for `Cc1ccc(NC(=S)Nc2ccc(F)cc2)cc1`, the inhibition is -8.22%. As for `CCOc1ccc(-n2c(O)c(/C=N/Nc3nc(C)cc(C)n3)c3ccccc3c2=O)cc1`, the inhibition was 16.1%. As to `Cc1ccc(C)c(S(=O)(=O)N2CCN(c3ncnc4sccc34)CC2)c1`, the inhibition is 11.2%.

As for `CC1(C)Cc2ccccc2/C(=C/C(=O)c2ccccc2)N1`, the inhibition was 9.91%. `Cc1ccc(S(=O)(=O)NC(C)C(=O)Nc2ccccc2C(=O)N2CCCC2)cc1` (stereo not given): the inhibition was -22.3%.
